Screens deposited in PubChem by Broad Institute.
An excerpt weighted towards active compounds, which were near 2.1% of everything screened.
HIV Env fusion: HIV envelope-mediated fusion inhibition | HeLa-JRFL Env/CEM21 cell fusion, luciferase | inhibition, % at 12.3 µM | 360,000 compounds, 1.1% hits;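 active = mean replicate inhibition score of at least 50 and every replicate individually at or above 50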
INS-1E GSIS act: primary screen for activators of insulin secretion dependent on glucose, INS-1E cells, GLuc reporter luminescence | INS-1E GLuc reporter insulin secretion, 2-3 h | activation, % at 16.6 µM | 370,000 compounds, 0.61% hits;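 active = lowest replicate activation of at least 40%, so every replicate reaches that level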
PGC1a acetyl inh: lowers PGC1a acetylation signal in U2OS cells | inhibition, % at 15.6 µM | 350,000 compounds, 0.17% hits | AlphaScreen anti-acetyl-lysine; with virally co-expressed GCN5 acetyltransferase | AID 651687;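 active = every replicate shows inhibition of at least 40%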
NSD2 inh: inhibitors of human histone methyltransferase NSD2; O96028; NSD2 peptide methylation, AlphaScreen, 120 min; 310,000 compounds, 0.54% hits; inhibition, % at 12.5 µM; in the data active = inhibition above about 50%
MLL AF4-AF9 inh: MLL-AF4/AF9 protein interaction inhibition; AID 651704; P42568; AlphaScreen, biotin-AF4 peptide binding to FLAG-AF9; 350,000 compounds, 0.47% hits; inhibition, % at 10 µM;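 active = every replicate reaching a set inhibition limit, whatever the replicate mean, cut at about 25% in these data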
Target sequence (P42568 whole entry, looked up): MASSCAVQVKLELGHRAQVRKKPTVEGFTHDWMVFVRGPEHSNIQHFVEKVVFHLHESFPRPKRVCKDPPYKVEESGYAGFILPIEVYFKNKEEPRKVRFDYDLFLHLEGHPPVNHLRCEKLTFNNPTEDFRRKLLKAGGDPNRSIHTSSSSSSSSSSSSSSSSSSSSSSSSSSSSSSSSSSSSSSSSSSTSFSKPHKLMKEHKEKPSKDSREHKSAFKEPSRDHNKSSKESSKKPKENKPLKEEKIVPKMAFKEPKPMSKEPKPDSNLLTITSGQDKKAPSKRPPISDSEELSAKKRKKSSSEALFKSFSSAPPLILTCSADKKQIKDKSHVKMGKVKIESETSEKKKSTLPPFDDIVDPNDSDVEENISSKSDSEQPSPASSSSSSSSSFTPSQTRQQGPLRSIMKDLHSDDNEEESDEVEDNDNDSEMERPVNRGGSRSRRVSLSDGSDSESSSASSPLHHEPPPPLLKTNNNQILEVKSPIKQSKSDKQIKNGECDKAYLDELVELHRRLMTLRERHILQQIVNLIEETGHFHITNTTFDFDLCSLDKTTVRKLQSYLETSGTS
Each line names hits and unclear results; the compound was inactive in the other large screens; ! = repeats disagree; [ ] = remark or other dose.

CCC(c1nnnn1-c1ccc2c(c1)OCCO2)N1CCc2ccccc2C1 (centres undefined)	INS-1E GSIS act 54.5 (no result: PGC1a acetyl inh, NSD2 inh)
Cc1ccccc1C(=O)NC1CCSC1=O (centres undefined)	INS-1E GSIS act 121
Cc1ccc(C(NC(=O)NN2CCN(C)CC2)C(Cl)Cl)cc1F (centres undefined)	none (no result: PGC1a acetyl inh)
CCc1cccc(NC(=O)C2CCCN2S(=O)(=O)c2ccc3c(c2)n(C)c(=O)c(=O)n3C)c1 (centres undefined)	INS-1E GSIS act 46
Cc1ccc(S(=O)(=O)N[C@H]2CC[C@H](CCNC(=O)C3CCCC3)O[C@@H]2CO)cc1	none (no result: NSD2 inh)
COC(=O)c1cc(S(=O)(=O)NCC2CCN(Cc3cc(C)ccc3C)CC2)c[nH]1	INS-1E GSIS act 55
COc1cccc(S(=O)(=O)Nc2ccc3c(c2)[C@H]2C[C@H](CC(=O)NCc4ccc(Cl)cc4)O[C@@H](CO)[C@H]2O3)c1	HIV Env fusion 57[16.7 µM] (no result: NSD2 inh)
O=C(Nc1ccc(OCC(=O)N2CCOCC2)cc1)c1cncc(Br)c1	HIV Env fusion 57.0
CCn1c(SCC(=O)NC2CCCC2)nnc1C(C)NC(=O)c1ccccc1Br (centres undefined)	none
O=C(NCCN1C(=O)S/C(=C\c2cccnc2)C1=O)C1CC(=O)N(Cc2ccco2)C1 (centres undefined)	none
C=C1C(=O)c2sccc2C(c2ccc(OC)c(OC)c2)C1COC(C)=O (centres undefined)	INS-1E GSIS act 115.4 (no result: PGC1a acetyl inh)
Cc1cccc(C)c1N(CC(O)Cn1c2ccccc2c2ccccc21)S(C)(=O)=O (centres undefined)	HIV Env fusion 83.8 (no result: INS-1E GSIS act, MLL AF4-AF9 inh)
COc1cccc(OCCCN2CCN(S(=O)(=O)c3ccc(NC(C)=O)cc3)CC2)c1	HIV Env fusion 63 (no result: INS-1E GSIS act, MLL AF4-AF9 inh)
COc1ccc(C(CC(=O)O)c2ccc3c(c2)OCO3)cc1 (centres undefined)	none
CCCCCCCCNS(=O)(=O)CCNCCc1ccccc1	none (no result: NSD2 inh)
C[C@@H]1CCCCO[C@H](CN(C)Cc2ccc3c(c2)OCO3)[C@@H](C)CN([C@@H](C)CO)C(=O)c2cc(NC(=O)Nc3ccc(C(F)(F)F)cc3)ccc2O1	HIV Env fusion inconclusive, PGC1a acetyl inh 53 (no result: INS-1E GSIS act, NSD2 inh)
O=C(Nc1ccc(S(=O)(=O)NCc2ccccc2)cc1)c1ccc(Br)o1	none (no result: HIV Env fusion, MLL AF4-AF9 inh)
COc1cccc2sc(N(CCCN(C)C)C(=O)c3sc4ccccc4c3Cl)nc12	MLL AF4-AF9 inh 28 (no result: HIV Env fusion)
COc1ccc([N+](=O)[O-])cc1Nc1c2ccccc2nc2ccccc12	HIV Env fusion 79
COC(=O)[C@]1(Cc2ccccc2)N[C@H](CN(C)S(=O)(=O)c2ccc(C)cc2)[C@@H]2C(=O)N(Cc3ccccc3)C(=O)[C@@H]21	none (no result: NSD2 inh)
CCCCCn1c(C(C)NC(=O)CCC)nc2ccccc21 (centres undefined)	HIV Env fusion 74.5 (no result: INS-1E GSIS act, PGC1a acetyl inh, NSD2 inh)
COC(=O)c1cc(S(=O)(=O)Nc2cccc(OC)c2)cn1C	none (no result: NSD2 inh)
COc1ccc(C2c3[nH]c4ccccc4c3CCN2Cc2cccn2-c2ncccn2)cc1C (centres undefined)	MLL AF4-AF9 inh 30.6
COc1cc(NC(=O)Cc2ccccc2)ccc1NC(=O)Cc1ccccc1	none
C=CCn1cc(C(=O)N2CCN(CC)CC2)c(=O)c2cc(S(=O)(=O)N(CC)CC)ccc21	MLL AF4-AF9 inh 44.9
CC1CN(Cc2c(O)ccc3c2oc(=O)c2ccccc23)CC(C)O1 (centres undefined)	NSD2 inh 97.5
C[C@@H]1CN([C@@H](C)CO)C(=O)c2c(c3ccccc3n2C)-c2ccccc2CO[C@H]1CN(C)C(=O)Nc1ccc2c(c1)OCO2	none (no result: NSD2 inh)
COc1ccc(-c2nnc(SCC(=O)c3ccc[nH]3)o2)cc1	none (no result: INS-1E GSIS act, MLL AF4-AF9 inh)
COc1ccc(NC(=O)C2CCCN2S(=O)(=O)c2ccc3c(c2)CCC(=O)N3)cc1 (centres undefined)	none (no result: NSD2 inh)
COc1ccc(C(=O)c2cnc3ccccc3c2-c2ccccc2)cc1	HIV Env fusion 91 (no result: INS-1E GSIS act, MLL AF4-AF9 inh)
COc1ccc(CN(C)C[C@@H]2OCCCC[C@H](C)Oc3ccc(NC(=O)Nc4ccc(OC)cc4)cc3C(=O)N([C@@H](C)CO)C[C@@H]2C)cc1	HIV Env fusion 64.4[16.7 µM] (no result: NSD2 inh)
O=C(c1cccc(S(=O)(=O)N2CCN(c3ccccc3)CC2)c1)N1CCCC(C(F)(F)F)C1 (centres undefined)	HIV Env fusion 71
Cc1nc(N(C)Cc2ccccc2)c2c(C)c(C)sc2n1	none
O=C(Cc1cccs1)N(Cc1cccs1)C1(C(=O)NC2CCCCC2)CCCCC1	HIV Env fusion 78.9 (no result: INS-1E GSIS act, MLL AF4-AF9 inh)
Clc1ccc(-c2noc(CSc3nnc(-c4ccncc4)n3-c3ccccc3)n2)cc1	HIV Env fusion 94 (no result: MLL AF4-AF9 inh)
COc1ccc(CN(C)C[C@@H]2OCCCC[C@H](C)Oc3ccc(NC(=O)Nc4ccc(OC)cc4)cc3C(=O)N([C@H](C)CO)C[C@@H]2C)cc1	none (no result: NSD2 inh)
O=C(CSc1nc(-c2ccccc2)c(-c2ccccc2)o1)Nc1nncs1	none (no result: HIV Env fusion, INS-1E GSIS act, MLL AF4-AF9 inh)
CCN(C[C@H]1N[C@@](C)(C(=O)OC)[C@H]2C(=O)N(Cc3ccccc3)C(=O)[C@@H]12)C(=O)Nc1ccccc1	HIV Env fusion 126.9 (no result: PGC1a acetyl inh, NSD2 inh)
Cc1ccc(NC(=O)C2CCC(CNc3c(N4CCC(C)CC4)c(=O)c3=O)CC2)cc1F (centres undefined)	HIV Env fusion 59
Cc1ccc(NC(=S)N/N=C/c2c(C)nn(-c3ccccc3)c2N2CCCC2)cc1	INS-1E GSIS act 64 (no result: HIV Env fusion, PGC1a acetyl inh)
O=S(Cc1ccc(Br)cc1)Cc1nnc(SCc2ccc(Cl)cc2)n1-c1ccccc1 (centres undefined)	HIV Env fusion 65 (no result: INS-1E GSIS act, NSD2 inh, MLL AF4-AF9 inh)
O=C(Nc1c2c(nn1-c1ccc(Cl)cc1)CS(=O)(=O)C2)c1ccccc1	none (no result: PGC1a acetyl inh)
CCN(CC)S(=O)(=O)c1ccc(N2CCCCC2)c(NC(=O)/C(C#N)=C/c2ccc(OC)cc2)c1	none (no result: MLL AF4-AF9 inh)
COc1ccc(CCNC(=O)c2cnc3scc(C)n3c2=O)cc1OC	INS-1E GSIS act 61.4 (no result: NSD2 inh)
Cn1c(CS(=O)Cc2c(Cl)cccc2Cl)nnc1SCc1ccc(Cl)cc1 (centres undefined)	HIV Env fusion 62 (no result: MLL AF4-AF9 inh)
C=CC(=O)N1C/C(=C/c2ccccc2)C(=O)/C(=C\c2ccccc2)C1	HIV Env fusion 79, INS-1E GSIS act 50, PGC1a acetyl inh 73
Cc1cccc(COC[C@H](CC(C)C)N2CCN(C(=O)c3ccc(C(F)(F)F)cc3)CCC2=O)c1	none (no result: PGC1a acetyl inh, NSD2 inh)
CC(=O)c1cc(C)ccc1OC(=O)CCN1C(=O)C2C3c4ccccc4C(c4ccccc43)C2C1=O (centres undefined)	none (no result: MLL AF4-AF9 inh)
N#C[C@@H]1[C@@H](c2ccc(-c3cccc(F)c3)cc2)[C@@H](CO)N1c1nc(-c2ccccc2)cs1	none (no result: NSD2 inh)
NNC(=O)c1ncoc1-c1ccc(Cl)cc1	none (no result: PGC1a acetyl inh)
c1cncc(CNc2ncnc3sc4c(c23)CCC4)c1	none
COc1ccc(-c2cc(=O)oc3cc(OC(=O)C4CCCCC4)c(Cl)cc23)cc1	HIV Env fusion 66 (no result: PGC1a acetyl inh)
C[C@@H]1CN([C@H](C)CO)C(=O)Cc2cc(N(C)C)ccc2O[C@H]1CN(C)Cc1ccc(C(=O)O)cc1	none (no result: NSD2 inh)
Fc1ccc(CCN2CCN=C2Nc2ccccc2)cc1	none (no result: INS-1E GSIS act, NSD2 inh)
COc1ccc(S(=O)(=O)N(C)C[C@@H]2OCCCC[C@@H](C)Oc3ccc(NC(=O)Nc4ccccc4)cc3C(=O)N([C@H](C)CO)C[C@H]2C)cc1	HIV Env fusion 75.8[16.7 µM] (no result: NSD2 inh, MLL AF4-AF9 inh)
